From PubChem BioAssay AID1159580 (chemical genetic matrix, 2015)
Among all 5,500 compounds or so, about 2,000 (36%) were called active. Not shown: some 18% with an inconclusive outcome. No stated cut-off is given here; in the data, active means normalized growth mostly below about 0.91 (no sharp cut-off); inconclusive means no clear call, values can overlap the other calls; inactive means mostly above about 0.92. The list shows a part of the results.

Assay: chemical genetic growth profiling, strain panel (AID 1159580);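 further: tested at 20 µM; growth read once vehicle control cultures reached saturation at 30 °C; 1 = growth at the plate median or of vehicle wells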
Details: S. cerevisiae deletion strains, growth OD

Measured: normalized growth

C1CNCCN1
inactive: locus YAL013W, strain DEP1, stronger effect = lower value 1.01 | locus YAL021C, strain ccr4, stronger effect = lower value 0.999 | locus YAL026C, strain drs2, stronger effect = lower value 1.02 | locus YAL030W, strain snc1, stronger effect = lower value 1.01 | locus YBL061C, strain skt5, stronger effect = lower value 1.02 | locus YBR009C, strain hhf1, stronger effect = lower value 1.01 | locus YBR021W, strain FUR4, stronger effect = lower value 0.979 | locus YBR023C, strain chs3, stronger effect = lower value 1.02 | locus YBR171W, strain sec66, stronger effect = lower value 1.02 | locus YBR229C, strain ROT2, stronger effect = lower value 0.997 | locus YBR231C, strain swc5, stronger effect = lower value 0.997 | locus YBR279W, strain paf1, stronger effect = lower value 1.01 | locus YCL011C, strain gbp2, stronger effect = lower value 1.01 | locus YCL016C, strain dcc1, stronger effect = lower value 1.01 | locus YCL029C, strain bik1, stronger effect = lower value 0.997 | locus YCL061C, strain MRC1, stronger effect = lower value 1 | locus YCL069W, strain vba3, stronger effect = lower value 1.01 | locus YCR088W, strain abp1, stronger effect = lower value 1.01 | locus YDL005C, strain med2, stronger effect = lower value 1.02 | locus YDL035C, strain GPR1, stronger effect = lower value 1.01 | locus YDL040C, strain nat1, stronger effect = lower value 1.01 | locus YDL074C, strain BRE1, stronger effect = lower value 1.03 | locus YDL101C, strain DUN1, stronger effect = lower value 1.02 | locus YDL134C, strain PPH21, stronger effect = lower value 1.01 | locus YDL185W, strain tfp1, stronger effect = lower value 1.02 | locus YDL192W, strain arf1, stronger effect = lower value 0.999 | locus YDR001C, strain nth1, stronger effect = lower value 1.01 | locus YDR069C, strain doa4, stronger effect = lower value 1.01 | locus YDR101C, strain arx1, stronger effect = lower value 0.987 | locus YDR137W, strain rgp1, stronger effect = lower value 1.03 | locus YDR150W, strain NUM1, stronger effect = lower value 1 | locus YDR159W, strain sac3, stronger effect = lower value 1.04 | locus YDR162C, strain NBP2, stronger effect = lower value 1.02 | locus YDR195W, strain ref2 1 | locus YDR297W, strain sur2, stronger effect = lower value 1.01 | locus YDR318W, strain mcm21, stronger effect = lower value 0.998 | locus YDR334W, strain swr1, stronger effect = lower value 1.01 | locus YDR335W, strain msn5, stronger effect = lower value 1.01 | locus YDR388W, stronger effect = lower value 0.996 | locus YDR392W, strain spt3, stronger effect = lower value 0.962 | locus YDR502C, strain sam2, stronger effect = lower value 0.999 | locus YEL003W, strain gim4, stronger effect = lower value 1.01 | locus YEL037C, strain rad23, stronger effect = lower value 1.01 | locus YEL061C, strain CIN8 (second series), stronger effect = lower value 1.01 | locus YEL061C, strain CIN8, stronger effect = lower value 1 | locus YER015W, strain faa2, stronger effect = lower value 0.999 | locus YER016W, strain bim1, stronger effect = lower value 0.999 | locus YER110C, stronger effect = lower value 0.988 | locus YER111C, strain swi4, stronger effect = lower value 1.02 | locus YER155C, strain BEM2 (second series), stronger effect = lower value 1 | locus YER155C, strain BEM2, stronger effect = lower value 1.01 | locus YER167W, strain BCK2, stronger effect = lower value 1.01 | locus YFR010W, strain ubp6, stronger effect = lower value 1.01 | locus YGL078C, strain dbp3, stronger effect = lower value 0.99 | locus YGL086W, strain mad1, stronger effect = lower value 0.996 | locus YGL167C, strain pmr1, stronger effect = lower value 1.02 | locus YGL173C, strain kem1, stronger effect = lower value 1.02 | locus YGL227W, strain vid30, stronger effect = lower value 1.01 | locus YGL240W, strain doc1, stronger effect = lower value 1.01 | locus YGL248W, strain PDE1, stronger effect = lower value 1 | locus YGL253W, strain hxk2, stronger effect = lower value 0.992 | locus YGR078C, strain PAC10, stronger effect = lower value 1 | locus YGR135W, strain pre9, stronger effect = lower value 1.01 | locus YGR229C, strain SMI1, stronger effect = lower value 1.02 | locus YGR252W, strain gcn5, stronger effect = lower value 0.948 | locus YHR013C, strain ard1, stronger effect = lower value 1.03 | locus YHR027C, strain rpn1, stronger effect = lower value 1.02 | locus YHR030C, strain SLT2, stronger effect = lower value 1.02 | locus YHR079C, strain IRE1 (second series), stronger effect = lower value 0.988 | locus YHR079C, strain IRE1, stronger effect = lower value 1.03 | locus YHR094C, strain hxt1, stronger effect = lower value 1 | locus YHR129C, strain ARP1, stronger effect = lower value 1.01 | locus YHR142W, strain chs7, stronger effect = lower value 1.02 | locus YHR200W, strain rpn10, stronger effect = lower value 1.01 | locus YIL066C, strain RNR3, stronger effect = lower value 1.01 | locus YIL073C, strain SPO22, stronger effect = lower value 0.983 | locus YIL125W, strain kgd1, stronger effect = lower value 1 | locus YIR030C, strain dcg1, stronger effect = lower value 1 | locus YJL092W, strain hpr5, stronger effect = lower value 1.01 | locus YJL095W, strain BCK1 (second series), stronger effect = lower value 1.02 | locus YJL095W, strain BCK1, stronger effect = lower value 1.01 | locus YJL115W, strain asf1, stronger effect = lower value 1.01 | locus YJL129C, strain trk1, stronger effect = lower value 1.01 | locus YJL134W, strain LCB3, stronger effect = lower value 1.01 | locus YJL154C, strain vps35, stronger effect = lower value 1.02 | locus YJL164C, strain tpk1, stronger effect = lower value 1.01 | locus YJL166W, strain qcr8, stronger effect = lower value 1.02 | locus YJL168C, strain set2, stronger effect = lower value 0.994 | locus YJL187C, strain SWE1 (second series), stronger effect = lower value 1.02 | locus YJL187C, strain SWE1, stronger effect = lower value 1.01 | locus YJR043C, strain POL32, stronger effect = lower value 1.01
